From PubChem BioAssay
Activity calls are given as the source filed them. No rule for the calls is given here.

Each molecule was assayed on Aerobactin synthetase IucA (Klebsiella pneumoniae, hypervirulent) (assay: biochemical IucA inhibition screen of LOPAC library by absorbance (AID 1346212;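 also: 100% = no compound wells and 0% = no enzyme wells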)). Conditions: IucA enzyme assay, absorbance (OD) readout; stronger effect = lower value;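 tested at 8 µM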.

| SMILES | remaining activity |
| --- | --- |
| CN=c1nc(-c2ccccc2)n(-c2ccccc2)s1 | 109% (inactive) |
| COc1cc2nc(N3CCN(C(=O)OCc4ccccc4)[C@H](C(=O)NC(C)(C)C)C3)nc(N)c2cc1OC | 91.6% (inactive) |
| Nc1nc(OCc2ccccc2)c2[nH]cnc2n1 | 103% (inactive) |
| CC(C)(C)[C@]1(O)CCN2C[C@H]3c4ccccc4CCc4cccc(c43)[C@@H]2C1 | 105% (inactive) |
| CCN1CCC[C@H]1CNC(=O)c1cc(S(N)(=O)=O)ccc1OC | 122% (inactive) |
| CC(=O)N1CCN(c2ccc(OC[C@H]3CO[C@](Cn4ccnc4)(c4ccc(Cl)cc4Cl)O3)cc2)CC1 | 121% (inactive) |
| C[C@H](O)C(=O)C1=Nc2c(nc(N)[nH]c2=O)NC1 | 109% (inactive) |
| CN(Cc1cnc2nc(N)nc(N)c2n1)c1ccc(C(=O)N[C@@H](CCC(=O)O)C(=O)O)cc1 | 117% (inactive) |
| Cc1nc2c([nH]1)c(=O)n(C)c(=O)n2Cc1ccco1 | 99.1% (inactive) |
| C#CCN1C(C)=C(C(=O)OC)C(c2cccc([N+](=O)[O-])c2)C(C(=O)OCC)=C1C (stereo not given) | 112% (inactive) |
| CCCN(CC1CC1)c1nc(C)nc(Nc2c(Cl)cc(Cl)cc2Cl)c1Cl | 102% (inactive) |
| CC(C)(C)NC(=O)[C@H]1CC[C@H]2[C@@H]3CC[C@H]4NC(=O)C=C[C@]4(C)[C@H]3CC[C@]12C | 119% (inactive) |
| FC(F)(F)c1cc(CO[C@H]2CCCN[C@H]2c2ccccc2)cc(C(F)(F)F)c1 | 107% (inactive) |
| C[C@@H]1[C@@H]2Cc3ccc(O)cc3[C@@]1(C)CCN2CC1CC1 | 103% (inactive) |
| NCCNC(=O)c1ccc(Cl)cc1 | 88.1% (inactive) |
| CN(C)C/C=C(/c1ccc(Br)cc1)c1cccnc1 | 107% (inactive) |
| CC#C[C@]1(O)CC[C@H]2[C@@H]3CCC4=CC(=O)CCC4=C3[C@@H](c3ccc(N(C)C)cc3)C[C@@]21C | 111% (inactive) |
| O=C[C@H](Cl)[C@@H](O)[C@H](O)[C@H](O)CO | 101% (inactive) |
| CC(=O)[C@@]1(O)CC[C@H]2[C@@H]3CCC4=CC(=O)CC[C@]4(C)[C@H]3CC[C@@]21C | 106% (inactive) |
| COc1ccc2c(c1)CC[C@@H]1[C@@H]2CC[C@]2(C)[C@@H](NCCCCCCN3C(=O)CCC3=O)CC[C@@H]12 | 119% (inactive) |

| SMILES | remaining activity |
| --- | --- |
| C[C@@](Cc1ccc(O)c(O)c1)(NN)C(=O)O | 81.8% (inactive) |
| CCCCOC(=O)NS(=O)(=O)c1sc(CC(C)C)cc1-c1ccc(Cn2c(CC)nc3c(C)cc(C)nc32)cc1 | 116% (inactive) |
| Cc1ccc([N+](=O)[O-])cc1S(=O)(=O)N(C)C | 108% (inactive) |
| CC(C)(Sc1ccc(CCN(CCCCC2CCCCC2)C(=O)NC2CCCCC2)cc1)C(=O)O | 119% (inactive) |
| CCCCCCCCCCCCCCC[C@H](O)[C@H](N)CO | 83.3% (inactive) |
| CC(C(=O)O)c1ccc(CC2CCCC2=O)cc1 (stereo not given) | 120% (inactive) |
| C[C@]12CCC(=O)C=C1CC[C@@H]1[C@@H]2CC[C@@]2(C)[C@H]1CC[C@]2(O)C(=O)CO | 110% (inactive) |
| CCCCCCCC/C=C\CCCCCCCC(=O)O | 119% (inactive) |
| Cc1cccc(C#Cc2ccccc2)n1 | 123% (inactive) |
| O=C1CCC(c2ccc(-n3ccnc3)cc2)=NN1 | 111% (inactive) |
| C=CC[C@H](N)C(=O)O | 95.7% (inactive) |
| C[C@]12CC[C@@H]3c4ccc(O)cc4C[C@@H](CCCCCCCCCS(=O)CCCC(F)(F)C(F)(F)F)[C@H]3[C@@H]1CC[C@@H]2O (stereo not given in full) | 115% (inactive) |
| O=C1NC(=O)C(c2ccccc2[N+](=O)[O-])=C1Nc1ccc(O)c(Cl)c1 | 95% (inactive) |
| Oc1ccc(-c2nc(-c3ccc(F)cc3)c(-c3ccncc3)[nH]2)cc1 | 119% (inactive) |
| CCN1CCc2nc(N)oc2CC1 | 119% (inactive) |
| Cc1ccccc1/C=C/C1=NCCN1 | 120% (inactive) |
| CC(C)(C)NCC(O)COc1nsnc1N1CCOCC1 (stereo not given) | 109% (inactive) |
| COc1cc2c(cc1OC)-c1cc(=Nc3c(C)cc(C)cc3C)n(C)c(=O)n1CC2 | 97.5% (inactive) |
| N[C@@H](Cc1ccc(F)cc1)C(=O)O | 95% (inactive) |
| Cc1nc2sccn2c(=O)c1CCN1CCC(=C(c2ccc(F)cc2)c2ccc(F)cc2)CC1 | 99.1% (inactive) |
